# Measurements as given in publication PMC7862700, “An all-to-all approach to the identification of sequence-specific readers for epigenetic DNA modifications on cytosine”.
# What was measured:
# Assay in all cases: DAPPL (digital affinity profiling via proximity ligation, sequencing); 10 mM Tris-HCl pH 7.5, 50 mM NaCl, 1 mM DTT, 4% glycerol, room temperature, 30 min; GST-TFs on glutathione beads, 16-mer random dsDNA library, 0.1% formaldehyde crosslink after washing; high values mean tight binding
# Settings in all cases: protein: recombinant; tags: N-terminal GST; dsDNA, one strand shown
# ETV1 = ETV1 (Homo sapiens, UniProt P50549 1-477)
# ETV1, sequence (P50549 whole entry, the tested form may be a part): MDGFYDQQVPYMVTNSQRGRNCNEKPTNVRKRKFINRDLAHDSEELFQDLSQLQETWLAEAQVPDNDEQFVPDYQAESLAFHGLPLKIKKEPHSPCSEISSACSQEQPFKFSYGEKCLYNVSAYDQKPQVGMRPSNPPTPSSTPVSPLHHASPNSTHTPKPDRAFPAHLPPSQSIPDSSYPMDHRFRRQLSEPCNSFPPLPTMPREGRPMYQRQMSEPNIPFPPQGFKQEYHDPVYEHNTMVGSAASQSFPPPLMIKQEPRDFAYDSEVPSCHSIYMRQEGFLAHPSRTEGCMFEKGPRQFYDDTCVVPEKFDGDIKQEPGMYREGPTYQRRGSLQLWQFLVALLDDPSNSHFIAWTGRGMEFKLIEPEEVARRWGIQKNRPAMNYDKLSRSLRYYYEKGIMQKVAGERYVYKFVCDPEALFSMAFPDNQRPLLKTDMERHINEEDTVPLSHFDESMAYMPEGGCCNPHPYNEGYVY
# How it was run: (§1)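 Yeast served to express human transcription factors as GST fusions, which were then captured on glutathione beads and labelled with DNA barcodes. Pooled with a tag-only sample, they were incubated with 200 nmole of a 16-mer random double-stranded DNA library for 30 min at room temperature in Tris/NaCl/DTT/glycerol buffer, washed, crosslinked with 0.1% formaldehyde, ligated by proximity, amplified by PCR and sequenced. Dividing each hexamer's read frequency for a factor by its frequency for the tag-only sample gives the binding signal.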
# ERF = biological target: T1, ERF (Homo sapiens, UniProt P50548 1-548)
# T1 sequence: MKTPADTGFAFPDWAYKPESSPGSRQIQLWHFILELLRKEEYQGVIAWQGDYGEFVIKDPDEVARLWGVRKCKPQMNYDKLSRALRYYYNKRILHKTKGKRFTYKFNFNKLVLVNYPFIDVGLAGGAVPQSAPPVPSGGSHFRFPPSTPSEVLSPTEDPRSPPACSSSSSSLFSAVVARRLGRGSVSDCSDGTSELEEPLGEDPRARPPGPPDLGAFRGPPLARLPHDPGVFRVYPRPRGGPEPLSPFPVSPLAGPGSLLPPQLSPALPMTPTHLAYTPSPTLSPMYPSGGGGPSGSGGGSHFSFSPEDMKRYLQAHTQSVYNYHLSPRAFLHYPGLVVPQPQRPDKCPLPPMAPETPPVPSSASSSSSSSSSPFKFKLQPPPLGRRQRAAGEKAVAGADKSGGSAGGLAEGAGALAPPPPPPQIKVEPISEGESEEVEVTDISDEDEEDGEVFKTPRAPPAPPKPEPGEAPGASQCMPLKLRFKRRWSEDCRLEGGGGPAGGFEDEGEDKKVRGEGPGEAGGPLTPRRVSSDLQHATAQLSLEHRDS
# How it was run: as §1
# ETV3L = biological target: T2, ETV3L (Homo sapiens, UniProt Q6ZN32 1-361)
# T2 sequence: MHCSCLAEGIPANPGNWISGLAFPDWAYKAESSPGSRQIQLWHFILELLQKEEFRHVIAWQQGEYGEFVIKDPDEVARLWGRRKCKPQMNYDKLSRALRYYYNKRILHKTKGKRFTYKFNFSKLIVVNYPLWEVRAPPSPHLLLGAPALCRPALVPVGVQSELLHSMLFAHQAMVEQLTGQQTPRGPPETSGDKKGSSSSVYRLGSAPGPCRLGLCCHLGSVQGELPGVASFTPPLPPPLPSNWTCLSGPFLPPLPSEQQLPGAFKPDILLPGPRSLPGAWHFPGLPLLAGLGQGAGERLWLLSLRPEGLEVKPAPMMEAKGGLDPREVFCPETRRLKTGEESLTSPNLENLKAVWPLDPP
# How it was run: as §1
# ETS2 = biological target: T3, ETS2 (Homo sapiens, UniProt P15036 1-469)
# T3 sequence: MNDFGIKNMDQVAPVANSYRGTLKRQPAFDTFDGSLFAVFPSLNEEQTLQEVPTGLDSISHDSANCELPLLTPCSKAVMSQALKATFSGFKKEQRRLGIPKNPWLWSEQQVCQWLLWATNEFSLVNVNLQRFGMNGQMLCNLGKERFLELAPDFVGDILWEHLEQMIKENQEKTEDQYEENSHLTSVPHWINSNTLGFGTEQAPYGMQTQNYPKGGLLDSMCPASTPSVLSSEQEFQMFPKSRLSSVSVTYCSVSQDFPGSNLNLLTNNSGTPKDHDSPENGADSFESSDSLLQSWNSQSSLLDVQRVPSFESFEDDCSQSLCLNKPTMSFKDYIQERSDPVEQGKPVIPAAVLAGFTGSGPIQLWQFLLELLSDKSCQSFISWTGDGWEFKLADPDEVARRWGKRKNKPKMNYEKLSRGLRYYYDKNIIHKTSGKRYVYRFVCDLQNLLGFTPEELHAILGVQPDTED
# How it was run: as §1
# SPDEF = biological target: T4, SPDEF (Homo sapiens, UniProt O95238 1-335)
# T4 sequence: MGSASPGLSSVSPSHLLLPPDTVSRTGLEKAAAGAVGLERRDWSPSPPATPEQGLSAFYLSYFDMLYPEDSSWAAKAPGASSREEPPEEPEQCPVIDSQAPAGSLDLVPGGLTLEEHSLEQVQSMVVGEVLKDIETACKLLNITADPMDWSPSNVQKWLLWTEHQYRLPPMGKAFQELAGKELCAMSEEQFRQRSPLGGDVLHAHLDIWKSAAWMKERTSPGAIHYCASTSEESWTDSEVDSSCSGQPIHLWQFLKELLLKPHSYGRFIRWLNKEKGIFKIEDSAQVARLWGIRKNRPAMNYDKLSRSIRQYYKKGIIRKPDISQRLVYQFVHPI
# How it was run: as §1
# ETV7 = biological target: T5, ETV7 (Homo sapiens, UniProt Q9Y603 1-341)
# T5 sequence: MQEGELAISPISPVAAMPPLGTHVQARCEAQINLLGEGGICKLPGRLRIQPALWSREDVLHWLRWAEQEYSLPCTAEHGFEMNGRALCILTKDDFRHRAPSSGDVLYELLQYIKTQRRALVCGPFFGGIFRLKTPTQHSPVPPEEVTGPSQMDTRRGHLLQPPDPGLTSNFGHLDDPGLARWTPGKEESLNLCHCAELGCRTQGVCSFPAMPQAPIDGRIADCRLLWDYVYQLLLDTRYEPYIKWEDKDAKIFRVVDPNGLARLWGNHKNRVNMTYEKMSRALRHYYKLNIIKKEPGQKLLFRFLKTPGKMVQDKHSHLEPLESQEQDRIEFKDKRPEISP
# How it was run: as §1
# ELF5 = biological target: T6, ELF5 (Homo sapiens, UniProt Q9UKW6-2 1-255)
# T6 sequence: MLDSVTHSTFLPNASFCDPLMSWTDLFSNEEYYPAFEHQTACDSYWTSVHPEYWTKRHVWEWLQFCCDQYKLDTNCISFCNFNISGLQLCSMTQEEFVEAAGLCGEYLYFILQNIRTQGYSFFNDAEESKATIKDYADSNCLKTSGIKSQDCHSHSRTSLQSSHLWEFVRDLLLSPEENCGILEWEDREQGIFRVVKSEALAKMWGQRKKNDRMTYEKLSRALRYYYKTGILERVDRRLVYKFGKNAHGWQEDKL
# How it was run: as §1
# ETV3 = biological target: T7, ETV3 (Homo sapiens, UniProt P41162-2 1-143)
# T7 sequence: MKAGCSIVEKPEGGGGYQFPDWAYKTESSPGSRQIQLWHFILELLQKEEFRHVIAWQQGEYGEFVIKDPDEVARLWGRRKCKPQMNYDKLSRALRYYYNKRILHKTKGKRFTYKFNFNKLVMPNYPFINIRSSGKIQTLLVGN
# How it was run: as §1
# ETV6 = ETV6 (Homo sapiens, UniProt P41212 1-452)
# ETV6, sequence (P41212 whole entry): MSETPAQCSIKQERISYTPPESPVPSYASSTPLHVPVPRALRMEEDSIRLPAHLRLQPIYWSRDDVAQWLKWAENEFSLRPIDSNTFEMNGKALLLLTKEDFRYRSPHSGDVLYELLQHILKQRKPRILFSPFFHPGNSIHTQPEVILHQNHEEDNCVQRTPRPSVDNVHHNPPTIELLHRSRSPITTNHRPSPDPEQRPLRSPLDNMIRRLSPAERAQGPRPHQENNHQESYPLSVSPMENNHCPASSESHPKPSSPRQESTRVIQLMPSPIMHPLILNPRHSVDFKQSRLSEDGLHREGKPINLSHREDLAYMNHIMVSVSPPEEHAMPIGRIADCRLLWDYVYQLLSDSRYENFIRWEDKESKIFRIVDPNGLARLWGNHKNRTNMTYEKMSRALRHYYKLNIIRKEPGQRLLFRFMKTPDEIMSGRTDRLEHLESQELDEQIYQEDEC
# How it was run: as §1
sequence,measurement,setting,value
ATTCTC,binding signal,ETV1,"1.23 fold enrichment (6-mer frequency, TF over GST control)"
same,binding signal,ERF,"1.22 fold enrichment (6-mer frequency, TF over GST control)"
same,binding signal,ETV3L,"1.31 fold enrichment (6-mer frequency, TF over GST control)"
same,binding signal,ETS2,"1.19 fold enrichment (6-mer frequency, TF over GST control)"
same,binding signal,SPDEF,"1.19 fold enrichment (6-mer frequency, TF over GST control)"
same,binding signal,ETV7,"1.23 fold enrichment (6-mer frequency, TF over GST control)"
same,binding signal,ELF5,"1.26 fold enrichment (6-mer frequency, TF over GST control)"
same,binding signal,ETV3,"1.17 fold enrichment (6-mer frequency, TF over GST control)"
same,binding signal,ETV6,"1.23 fold enrichment (6-mer frequency, TF over GST control)"
